{"source": "PubChem BioAssay (NCATS)", "note": "Inconclusive results are not listed. Unmarked numbers belong to inactive results. Activity calls are given as the source filed them. Calls follow the shape of the dose curve; as a rule, active = well fitted curve in the direction sought with a large enough effect; inconclusive = small, poorly fitted or top-dose-only effect, or another doubt; inactive = no such curve, though single readings can be large or run the other way. % is scaled to controls: 0 for no effect and ±100 for the full control effect; potency is read from the fitted curve at half-maximal effect."}
{"assay": "qHTS for Inhibitors of the vitamin D receptor (VDR): Hit Validation using a Texas Red Assay (AID 602201)", "conditions": "VDR coregulator binding, Texas Red fluorescence polarization, agonist-bound VDR ligand-binding domain; series mostly up to 57.1 µM; activity, negative = inhibition: at the top concentration", "summary_of_the_method": "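Fluorescence polarization (Ex 595/Em 615 nm) of Texas Red (7 nM) with 1.5 uM VDR-LBD and LG19078 (final concentrations). Compounds were incubated for 2 hours at room temperature.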", "units": {"activity, negative = inhibition": "%"}}
{"smiles": "O=C(O)CN1C(=O)/C(=C\\c2cc(Br)ccc2OCc2ccc(Cl)cc2Cl)SC1=S", "activity, negative = inhibition": 28.6}
{"smiles": "CCOc1ccc(C(=O)CC(C(=O)O)N2CCCCC2)cc1", "note": "(stereo unspecified)", "activity, negative = inhibition": -4.98}
{"smiles": "COc1ccc(C2=CC(=O)N(Nc3ccccc3)C2=O)cc1", "Potency": "10 µM (active)"}
{"smiles": "O=C(Nc1cc(S(=O)(=O)N2CCOCC2)ccc1N1CCCC1)c1ccc(Cl)cc1", "Potency": "20 µM (active)"}
{"smiles": "O=C(/C=C/c1ccnc2ccccc12)c1cccs1", "Potency": "28.2 µM (active)"}
{"smiles": "CCCCN1C(=O)C(=Nc2cccc3cnccc23)c2ccccc21", "activity, negative = inhibition": -11.2}
